# Assay results taken from PubChem BioAssay (NCI).
# Compounds without any hit were thinned out: in the full panel of roughly 83,000, 20% have a hit.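 Interpretation: 100, growth as untreated; towards 0, rising growth inhibition; 0, no net growth; 0 to -100, cell death. Compounds scoring below 10 were considered active.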 Values without a mark were called inactive. Active and inactive are the calls of the source.
# Test system: HL-60(TB) leukemia
# Assay: NCI-60 one-dose screen, 48 h (100 = growth as untreated, 0 = no growth, -100 = all killed)
# Settings: 10 µM unless noted
row,SMILES,growth
1,COc1cc2c3c(n(C4CCN(C)CC4)c(=O)c2cc1OC)-c1cc2c(cc1C3=O)OCO2,95%
2,COc1ccc(N(Cc2cc(OC)c(OC)c(OC)c2)C2OC(=O)c3ccccc32)cc1 (stereo unspecified),2.92% (active)
3,COC(=O)c1nc(-c2ccccc2)oc1S(=O)(=O)N1CCCC(C)C1 (stereo unspecified),15%
4,COc1ccc(CN2CCc3c(Sc4ccccc4)nc(N)nc3C2=O)c(OC)c1,14.3%
5,O=C(CSc1nnc(-c2cc3c([nH]c4ccccc43)c(-c3cccc(O)c3)n2)n1-c1ccccc1)c1ccccc1,56.2%
6,COc1ccc(CCCc2c3[n+](cc4c(OC)c(OC)ccc24)CCc2cc4c(cc2-3)OCO4)cc1,36.6%
7,COc1ccc2c(c1)c(-c1nc(-c3c[nH]c4ncccc34)cs1)cn2CCN,41.2%
8,COc1cc(/C=C\c2cc(OC)c(OC)c(OC)c2)cc(NS(=O)(=O)c2ccc(Cl)cc2)c1OC,-31% (active)
9,Cc1nccc2c3ccc(OCc4cn(-c5ccc(Br)cc5)nn4)cc3n(CC(C)C)c12,-48.1% (active)
10,CC/C=C/[C@@H]1C=C[C@@H]2CCC[C@H]2[C@@H]1CC[C@H](O)[C@H](C)N,-61.6% (active)
11,C(=C\c1c[nH]c2ccccc12)/c1ccc2ccccc2n1,2.85% (active)
12,CC1(C)CC2=C3C=C[C@@H]4[C@@]5(C)CCC(=O)C(C)(C)[C@@H]5CC[C@@]4(C)[C@]3(C)CC[C@@]2(C(=O)O)C[C@H]1O,23%
13,C/C1=C\CCC2(C)OC2CC2CCC(C)(O)C(CC1)C2(C)C (stereo unspecified),142%
14,CC(=O)[C@@H]1CC[C@]2(CO)CC[C@]3(C)[C@H](CC[C@@H]4[C@@]5(C)CCCNC(C)(C)[C@@H]5CC[C@]43C)[C@@H]12,136%
15,CCNC(=O)c1[nH]cc(-c2ccc(OC)cc2)c1-c1cc(OC)c(OC)c(OC)c1,5.15% (active)
16,COC(=O)C1CC(=O)N(C(=O)Nc2ccc(Cl)cc2Cl)C1 (stereo unspecified),97.8%
17,COC(=O)[C@H](Cc1ccc(O)cc1)NC(=O)[C@@H](OC)[C@@H]1Cc2cc3cc(OC4CC(OC5CC(O)C(O)C(C)O5)C(O)C(C)O4)c(C)c(O)c3c(O)c2C(=O)[C@H]1OC1CC(OC2CC(OC3CC(C)(O)C(O)C(C)O3)C(O)C(C)O2)C(O)C(C)O1 (stereo partly specified),8.2% (active)
18,CC/C=C\C/C=C\C[C@H]1C/C=C2/C(=O)C=C[C@H]2C/C=C\CCC(=O)O1,-5.31% (active)

row,SMILES,growth
1,COc1ccccc1-n1c(SCc2cc(OC)c(OC)c(OC)c2)nc2ccc(Cl)cc2c1=O,-19.6% (active)
2,CCOC(=O)C(C(C)=O)c1nc2sc3cc(Cl)ccc3n2c(=N)c1C#N (stereo unspecified),115%
3,Clc1nc(N2CCC[N+]3(CC2)CC[N+]2(CCCNCC2)CC3)nc(N2CCC[N+]3(CC2)CC[N+]2(CCCNCC2)CC3)n1 (stereo unspecified),97%
4,CC1(C(=O)O)CCC(N)(C(=O)O)C1(C)C (stereo unspecified),101%
5,CC1(C)CC[C@]2(C(=O)N3CCOCC3)CC[C@]3(C)C(=CC[C@@H]4[C@@]5(C)C/C(=C/c6ccncc6)C(=O)C(C)(C)[C@@H]5CC[C@]43C)[C@@H]2C1,-37.6% (active)
6,Cc1cc(Nc2nc(N3CCOCC3)nc3ccccc23)n[nH]1,63.1%
7,CCOC(=O)n1cc(-c2nonc2-c2cn(C(=O)OCC)c3ccc(Br)cc23)c2ccccc21,93.9%
8,COc1cc(-c2csc(NC(=O)Nc3ccc(Cl)c(C(F)(F)F)c3)n2)cc(OC)c1OC,-6.26% (active)
9,COCC[C@H]1CCC/C=C/[C@@H]2C[C@H](O)C[C@H]2[C@H](O)/C=C/C(=O)O1,3.25% (active)
10,Nc1nc(N)c(N=Nc2c(Br)cc(S(N)(=O)=O)cc2Br)c(N)n1,105%
11,CN(C)S(=O)(=O)n1cnc([C@@H]2[C@@H]3C(=O)OC[C@@H]3C[C@]23N=CN(Cc2ccccc2)C3=O)c1,123%
12,COc1cc2c(c(OC)c1OC)-c1ccc(SC)c(=O)cc1[C@@H](NC1OC(CO)C(O)C(O)C1O)CC2 (stereo partly specified),-38.6% (active)
13,O=C(CCl)N1CCN(C/C=C/c2ccccc2)CC1,102%
14,CC(C)(C)CC(C)(C)Nc1c(-c2ccncc2)nc2cnccn12,102%
15,O=C(NCCCNc1cc(-c2cn(-c3ccccc3)nc2-c2cccc(O)c2)ccn1)c1ccc(F)cc1,-2.74% (active)
16,CCCCC1=c2c([nH]c3ccc(OC)cc23)=NC2C=CC=NC12 (stereo unspecified),80.5%
17,CCCCC(C#N)C(N)=O (stereo unspecified),93.8%
18,COc1cccc(N2CCN(CC(=O)N3CCN(c4nnc(-c5ccc(Cl)cc5)c(-c5ccc(Cl)cc5)n4)CC3)CC2)c1,20.6%
